PubChem BioAssay (EPA / NIEHS)
The source holds several records for some structures; these can differ, active in one and inactive in another. Calls of active or inactive are those of the source. The calls were made as follows: active = hit-call score of the fitted dose curve at least 0.9, where 1 is the maximum; inactive = score below 0.9.

Read-out: Decorin, DCN (gene 1634)
Assay: BSK_MyoF_Decorin: BioMAP Diversity Plus: MyoF Assay for Decorin Biomarker Activity (AID 2284265)
Details: primary human lung fibroblasts
Protocol: BSK_MyoF is a cell-based, multiplexed-readout assay that uses lung fibroblasts, […], with measurements taken at 24 hours after chemical dosing in a microplate: 96-well plate.BSK_MyoF_Decorin is an assay component measured in the BSK_MyoF assay. It measures Decorin antibody related to regulation of gene expression using ELISA technology.Data from the assay component BSK_MyoF_Decorin was analyzed at the endpoint, BSK_MyoF_Decorin, in the positive analysis fitting direction relative to DMSO as the negative control and baseline of activity. Using a type of binding reporter, gain or loss-of-signal activity can be used to understand protein changes. To generalize the intended target to other relatable targets, this assay endpoint is annotated to the 'cell adhesion molecules' intended target family, where the subfamily is 'decorin'.
The levels of cell surface (or secreted, indicated by the prefix "s") biomarker endpoints were measured by ELISA. Overt cytotoxicity to cells in confluent adherent cultures (all systems other than the BT system) was assessed by measuring total protein levels using sulforhodamine B (SRB) staining in parallel cultures at the time of biomarker measurements, indicated as SRB endpoints. For proliferation assays for adherent cell types, individual cell types are cultured at sub-confluence and relative cell numbers quantified by SRB staining at time points optimized for each system (48 h: 3C and CASM3C systems; 72 h: BT and HDF3CGF systems; 96 h: SAg system). SRB was performed by staining cells with 0.1% SRB after fixation with 10% TCA and reading wells at 560 nm.Viability and proliferation of PBMC (T cells) was quantified by Alamar Blue reduction for the SAg and BT systems. For PBMC viability (referred to as PBMC Cytotoxicity within the assay endpoint names), cells were plated (75,000/well in a 96-well plate) and then chemical samples added for 1 h before addition of activators, SEB and TSST-1 (20 ng/mL final concentration each). Cells were incubated for 90 h. Then, Alamar Blue (20 uL/well) (Invitrogen, Cat DAL1100) was added for 6 h, and the plates were read with a fluorescence microplate reader at 546/580 nm (excitation/emission). For PBMC proliferation, cells were plated and activated as above but incubated for only 16 h prior to addition of Alamar Blue. Plates were read after 6 h.

SMILES | outcome | AC50
O=P(O)(O)CCC(F)(F)C(F)(F)C(F)(F)C(F)(F)C(F)(F)C(F)(F)C(F)(F)C(F)(F)F | inactive | 
CCCCCCCCCCCCCCCCCC[N+](C)(C)Cc1ccccc1 |  | 10 µM (active)
O=S(=O)(O)C(F)(F)C(F)(F)C(F)(F)C(F)(F)C(F)(F)C(F)(F)C(F)(F)C(F)(F)C(F)(F)C(F)(F)F | inactive | 
CCCCCc1ccc(O)cc1 | inactive | 
Clc1ccc(Nc2nnc(Cc3ccncc3)c3ccccc23)cc1 | inactive | 
O=C(CC(=O)C(F)(F)C(F)(F)C(F)(F)F)c1cccs1 | inactive | 
OCC(F)(F)C(F)(F)C(F)(F)C(F)(F)C(F)(F)C(F)(F)C(F)(F)C(F)(F)C(F)(F)C(F)(F)C(F)(F)F | inactive | 
Cc1ccc(N=Nc2c(O)ccc3ccccc23)c(C)c1 | inactive | 
C=CC(=C)CC/C=C(\C)CCC=C(C)C | inactive | 
O=P(O)(O)CCC(F)(F)C(F)(F)C(F)(F)C(F)(F)C(F)(F)C(F)(F)F | inactive | 
Oc1cc2ccccc2cc1O | inactive | 
COc1cc(OC)nc(NC(=O)NS(=O)(=O)Nc2ccccc2C(=O)N(C)C)n1 | inactive | 
COC1=CC(=O)C[C@@H](C)[C@]12Oc1c(Cl)c(OC)cc(OC)c1C2=O | inactive | 
CN(C)c1ccc(C(=C2C=CC(=[N+](C)C)C=C2)c2ccccc2)cc1 | inactive | 
CN(Cc1cnc2nc(N)nc(N)c2n1)c1ccc(C(=O)N[C@@H](CCC(=O)O)C(=O)O)cc1 | inactive | 
O=C1OC2(c3ccccc31)c1cc(I)c(O)c(I)c1Oc1c2cc(I)c(O)c1I |  | 2.56 µM (active)
CC[N+](CC)(CC)Cc1ccccc1 | inactive | 
C=CC(=O)OCCC(F)(F)C(F)(F)C(F)(F)C(F)(F)C(F)(F)C(F)(F)C(F)(F)C(F)(F)F | inactive | 
CCCCC(CC)C(=O)OCCOCCOCCOCCOC(=O)C(CC)CCCC (centres undefined) | inactive | 

SMILES | outcome | AC50
O=C(O)C(F)(F)OC(F)(F)C(F)(F)OC(F)(F)C(F)(F)OC(F)(F)C(F)(F)C(F)(F)C(F)(F)F | inactive | 17.3 µM (active)
O=C(O)CCC(F)(F)C(F)(F)C(F)(F)C(F)(F)C(F)(F)C(F)(F)F | inactive | 
CN(CCO)S(=O)(=O)C(F)(F)C(F)(F)C(F)(F)C(F)(F)C(F)(F)C(F)(F)C(F)(F)C(F)(F)F | inactive | 
CC(C)(C)c1ccc(O)c(O)c1 | inactive | 
CC1=NN(c2ccccc2)C(=O)C1 | inactive | 
OCCN1CN(CCO)CN(CCO)C1 | inactive | 
C=COC(=O)C(C)(C)CCCCCC |  | 31.7 µM (active)
O=C(NCc1ncc(C(F)(F)F)cc1Cl)c1c(Cl)cccc1Cl | inactive | 
Cc1ccc(C(=O)c2ccccc2)cc1 | inactive | 
CCOC(=O)CN[C@@H](C(=O)N1CC[C@H]1C(=O)NCc1ccc(/C(N)=N/O)cc1)C1CCCCC1 | inactive | 
C[C@]12CC[C@@H]3c4ccc(O)cc4CC[C@H]3[C@@H]1C[C@@H](O)[C@@H]2O | inactive | 
COCN(COC)c1nc(N(COC)COC)nc(N(COC)COC)n1 | inactive | 
O=C(O)CCC(F)(F)C(F)(F)C(F)(F)C(F)(F)C(F)(F)F | inactive | 
O=C(NO)c1ccccc1 | inactive | 
C=CC(C)(CCC=C(C)C)OC(C)=O (centres undefined) | inactive | 
NC(=NCCCCCCN=C(N)/N=C(\N)Nc1ccc(Cl)cc1)/N=C(\N)Nc1ccc(Cl)cc1 |  | 9.05 µM (active)
COc1cccc(O)c1 | inactive | 
O=C1c2ccc(O)c(O)c2C(=O)c2c(O)ccc(O)c21 | inactive | 
Cc1cccc2c1ccc1ccccc12 | inactive | 
